This is a sample that favours compounds with a hit; in the whole collection about 8.3% have one here.
FMDV inh: antivirals against foot and mouth disease virus; FMDV antiviral cell-based qHTS; Potency, µM (series often up to 57.9 µM), for inactives: top-dose activity change, negative = inhibition, usual class: inhibitors; 410,000 compounds, 1.2% hits; AID 1159524; calls by dose curve; tested in HEK293T cells; further: read-out not given here; potency means the concentration at half of the fitted maximal effect; nearly all actives have a fitted effect of over 45% in size
HCV inh: HCV inhibition. Huh7.5.1 HCVcc-Cre infection, luciferase reporter, 44 h. Potency, µM (series often up to 41.8 µM), without a hit: top-dose activity change, negative = inhibition, hits mostly inhibitors. 340,000 compounds, 3.4% hits; further: potency means the concentration at half of the fitted maximal effect
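Whole-lifecycle infectious HCVcc-Cre system; cells 1,000/well, compound then virus (~0.5 moi) added 4 h after plating, 44 h culture. Luciferase read 15 sec following 15 min substrate incubation, room temp.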
HCMV inh: inhibitors of human cytomegalovirus | 410,000 compounds, 4.5% hits | AID 1259415 | activity change, negative = inhibition, % at 57.5 µM | HFF cells, HCMV-luciferase reporter, 72 h; hits give low values; in the data active means activity change below about -60%; inconclusive means no clear call, values can overlap the other calls; inactive means above about -39%
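Steps: HFFs plated, 16 h 37C; compounds added; HCMV-luciferase added to MOI 1 PFU/cell; 72 h 37C; OneGlo reagent, 5 min room temperature; luminescence read, normalized to controls.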
Giardia FBPA inh: Giardia lamblia aldolase inhibition; purified Giardia FBPA; 290,000 compounds, 0.71% hits; Potency, µM (top dose mostly 59.6 µM), inactives show top-dose activity, negative = inhibition, usual class: inhibitors; AID 2451; further: potency means the concentration at half of the fitted maximal effect; nearly all actives have a fitted effect of over 55% in size
Target sequence (A8B2U2 whole entry, looked up): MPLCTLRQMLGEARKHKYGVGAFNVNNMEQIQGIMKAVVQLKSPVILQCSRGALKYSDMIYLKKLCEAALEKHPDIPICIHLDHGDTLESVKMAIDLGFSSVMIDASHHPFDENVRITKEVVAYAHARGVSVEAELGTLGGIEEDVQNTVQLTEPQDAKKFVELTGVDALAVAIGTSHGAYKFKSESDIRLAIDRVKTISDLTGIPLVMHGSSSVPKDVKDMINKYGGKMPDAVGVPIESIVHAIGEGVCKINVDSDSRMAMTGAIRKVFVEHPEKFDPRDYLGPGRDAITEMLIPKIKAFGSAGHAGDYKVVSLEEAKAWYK
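Giardia FBPA (40 nM reagent) was preincubated 10 min at RT with compound (up to 57.5 uM final), then substrate plus GAPDH/TPI/NAD/arsenate coupling system with diaphorase/resazurin was added; resorufin fluorescence (525/598 nm) was read after 20 min.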
Lassa entry inh: inhibitors of Lassa virus binding or cell entry. AID 540256. Lassa virus pseudotype entry inhibition, cell reporter. 300,000 compounds, 1.2% hits. Potency, µM (top dose mostly 37.9 µM), inactives show at the highest dose activity change, negative = inhibition, usual class: inhibitors; calls by dose curve; tested in HEK293 cells; further: potency means the concentration at half of the fitted maximal effect; nearly all actives have a fitted effect of over 50% in size
MARV entry inh: Marburg virus entry inhibition | Marburg virus pseudotyped entry inhibition, cell reporter | Potency, µM (titrated, usually from 37.8 µM), inactives show at the top dose activity change, negative = inhibition, actives largely listed as inhibitors | 300,000 compounds, 1.8% hits; calls by dose curve; tested in HEK293 cells; further: potency means the concentration at half of the fitted maximal effect
* marks the source's active call; other numbers are inactive results; ? = inconclusive; / = no result given; ! = not confirmed by another sample; [ ] = dose if it differs, or a comment. Unless noted, the call rests on the fitted dose curve; in most records, active means well fitted curve in the direction sought with a large enough effect; inconclusive means small, poorly fitted or top-dose-only effect, or another doubt; inactive means no such curve, though single readings can be large; an effect the other way counts as inactive or inconclusive. On the % scale 0 is the no-effect control and ±100 the full control effect.

SMILES	FMDV inh	HCV inh	HCMV inh	Giardia FBPA inh	Lassa entry inh	MARV entry inh
NC1=NN=C(c2ccc3c(c2)OCCO3)CS1	11.2µM*	6.2%	46.7	-4.3%	7.08µM*	11.2µM*
O=C(Nc1ccc(O)cc1)c1cc(S(=O)(=O)N2CCCC2)ccc1Cl	?	-24.8%	-97.0*	1.5%	-1.9%	?
COc1ccc(C2=Nn3c(nnc3-c3ccccc3Cl)SC2)cc1OC1CCOC1 (centres undefined)	33.1%	/	19.9	/	/	/
COc1ccc(/C=N/NC(=O)c2ccc(N(C)S(=O)(=O)c3ccccc3)cc2)cc1	?	12.6µM*	-29.7	-6.2%	/	/
CCOC(=O)N1CCc2c(sc3c2c(=O)n(-c2ccc(Cl)cc2)c(=O)n3CC(C)C)C1	-2.9%	/	-65.5*	/	-14.8%[46.1 µM]	8.8%[46.1 µM]
CCc1ccc(NC(=O)c2cnccn2)cc1	-12.1%	4.0%	17.1	-6.3%	?	?
CC(=O)C1=C(c2ccc(C)cc2)N(C(C)=O)n2c(nnc2-c2ccccc2)S1	-20.1%	/	38.8	/	-7.0%[46.1 µM]	/
CCc1cc2c(nc1CC)CCN(CC/C(C)=N/OC[C@@H](O)[C@H]1O[C@@H]3OC(C)(C)O[C@@H]3[C@H]1O)C2	/	/	/	/	/	-6.4%[14.2 µM]
COc1cc(NC(=O)CSc2ccc(-c3ccccn3)nn2)cc(OC)c1	0.0%	?	?	/	?	?
O=C(Nc1cccc(Cl)c1)NN(c1ccccc1)C1CCS(=O)(=O)C1 (centres undefined)	/	/	-9.0	/	/	/
C[C@H](NC(=O)c1nc[nH]c1C(=O)N1CCN(C(=O)OC(C)(C)C)CC1)C(=O)OC(C)(C)C	-1.5%	1.7%	0.6	/	/	/
Cc1nc2cnc(N3CCOCC3)nc2n(CCc2ccccc2)c1=O	-15.4%	/	/	9.7%	/	/
CCCN(CC(=O)Nc1ccccc1Br)CC(=O)Nc1ccc(F)c(F)c1F	-15.7%	?	-6.0	2.5%	-13.4%	?
CCC12CN3CC(C)(CN(C1)C3c1c[nH]c3ccccc13)C2=O (centres undefined)	-24.5%	/	-2.9	/	-22.0%[46.1 µM]	6.4%[46.1 µM]
CC1CCCN(c2ccc(N)cc2C(N)=O)C1 (centres undefined)	-15.0%	7.4%	?	-7.4%	?	26.0%[46.1 µM]
Cc1ccc(CNc2nc(CN3CCSCC3)nc3ccccc23)o1	39.2%	/	/	/	/	/
CC(C)N1CCc2c(sc(NC(=O)c3ccc([N+](=O)[O-])o3)c2C(N)=O)C1	/	/	-98.0*	-21.4%	/	/
CC(C)(CNC(=O)c1cnn(-c2ncc3c(n2)-c2ccccc2CC3)c1C1CC1)N1CCOCC1	-13.4%	/	/	/	/	/
COc1ccccc1CN1CCCC2(CCN(C(=O)c3ccncc3)CC2)C1	-2.1%	/	/	8.9%	/	/
Cc1cc(C)cc(N(CCC#N)C(=O)CSc2nc3ccccc3c(=O)[nH]2)c1	-21.7%	-18.6%	14.6	/	?	10µM*
COc1ccc(-c2cc(C(=O)Nc3ccc(C(N)=O)cc3)c3ccccc3n2)cc1OC	-9.1%	?	-91.5*	1.9%	-21.5%	?
COc1cc(NC(=O)C2CC(c3c(F)cccc3Cl)=NO2)cc(OC)c1OC (centres undefined)	25.1µM*	25.1µM*	-26.8	7.5%	-14.1%[46.1 µM]	?
NC(=O)c1ccc(N2CCN(c3ncc(C(F)(F)F)cc3Cl)CC2)cc1	10.3%	10.6%	?	-9.9%	/	-4.2%
COc1ccc(NC(=O)c2cc(-c3ccc(OC)c(OC)c3)nc3ccccc23)c(OC)c1	7.0%	?	-75.1*	18.3%	?	?
CC(C)Cc1nc2oc3c(NCc4cccnc4)ncnc3c2c2c1CCC2	-6.2%	?	-29.1	12.6%	-7.4%	?
SMILES	FMDV inh	HCV inh	HCMV inh	Giardia FBPA inh	Lassa entry inh	MARV entry inh
Cc1ccc(C(=O)NCCSc2ccc(Cl)cc2)cc1S(=O)(=O)Nc1ccccc1	/	?	?	-4.1%	?	?
Cc1noc(-c2ccc(C(F)(F)F)cc2)c1NC(=O)Nc1ccc(Cl)cc1	?	?	-87.7*	4.8%	/	/
O=C1NC(Cc2ccccc2)c2nc3ccc(Cl)cc3c(=O)n2-c2cc3ccccc3cc21 (centres undefined)	-25.0%	/	-0.3	/	/	/
CC(C)CSc1nnc(CNC(=O)c2ccccn2)n1C	-8.4%	/	/	/	/	/
CCOC(=O)c1c(NC(=O)CSc2nc3cc(Cl)ccc3s2)sc(C(C)=O)c1C	/	-10.1%	-61.2*	1.8%	10.3%	24.8%
Cc1onc(-c2c(Cl)cccc2Cl)c1C(=O)N/N=C(\N)COc1ccc(Cl)cc1	?	2.82µM*	-78.1*	?	-1.9%	?
O=C(Nc1nc(-c2nc3ccccc3s2)cs1)c1ccc(S(=O)(=O)N2CCOCC2)cc1	?	11.2µM*	?	-0.4%	-79.6%	?
CC(C)C[C@H]1CNC(=S)N1C[C@H]1CCCN1C[C@H](CC(C)C)N1C[C@H](Cc2ccc(O)cc2)N(CCc2ccccc2)C1=S	?	/	-94.9*	/	/	/

Source: PubChem (National Center for Advancing Translational Sciences (NCATS))
